# Compound activity from PubChem.
# This is a sample that favours compounds with a hit; in the whole collection about 3.4% have one here.
# MITF primary: inhibitors of human MITF; O75030; AlphaScreen MITF homodimerization, bead proximity signal; inhibition, % at 2.6 µM; 0.91% of 650,000 active; AID 1259374; in the data active = inhibition above about 50%;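 also: 0% = vehicle wells with protein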
# TEAD-YAP block: TEAD-YAP interaction inhibition. 1.4% of 640,000 active. HEK-TIYL cells, TEAD-Gal4/YAP UAS-luciferase luminescence. AID 1259422. inhibition, % at 9.12 µM; in the data active = inhibition above about 32%;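 also: 0% = median of test compound wells and 100% = reference inhibitor wells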
# GPR151 ag: activators of human GPR151; 1% of 650,000 active; AID 1508602; PathHunter beta-arrestin GPR151 cells, luminescence; Q8TDV0; activation, % at 11.2 µM; in the data active = activation above about 4.9%;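 also: 0% = median of compound wells and 100% = cells with positive control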
# Target sequence (Q8TDV0 whole entry, looked up): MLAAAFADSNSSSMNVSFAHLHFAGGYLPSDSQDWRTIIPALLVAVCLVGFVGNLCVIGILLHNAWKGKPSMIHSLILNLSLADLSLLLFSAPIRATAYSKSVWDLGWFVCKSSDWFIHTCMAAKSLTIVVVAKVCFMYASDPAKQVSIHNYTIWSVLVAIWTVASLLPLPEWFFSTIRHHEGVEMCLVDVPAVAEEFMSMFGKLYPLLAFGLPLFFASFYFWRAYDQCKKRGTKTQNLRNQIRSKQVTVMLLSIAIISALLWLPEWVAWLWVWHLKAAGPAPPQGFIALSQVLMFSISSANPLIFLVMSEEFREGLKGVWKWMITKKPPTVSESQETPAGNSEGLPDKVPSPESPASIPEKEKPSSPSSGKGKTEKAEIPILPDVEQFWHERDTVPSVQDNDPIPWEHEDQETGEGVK
# FBW7 activator: human FBW7 E3 ligase activation, primary screen; Q969H0; AlphaScreen FBW7–phospho-cyclin E peptide binding, activator screen; normalized activity (activation), % at 26.1 µM; 0.13% of 650,000 active; AID 1259310; in the data active = normalized activity above about 1.9%;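 also: purified mutant Fbw7 with reduced substrate affinity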
# * = called active by the depositor.
SMILES,MITF primary,TEAD-YAP block,GPR151 ag,FBW7 activator
COc1cc(CN2CCN(Cc3cccc(C)c3)CC2)cc(OC)c1,41.7,-9.6,0.8,-0.2
COc1ccc(CCNc2nc(-c3ccccc3)ncc2C)cc1,-4.0,42.2*,-1.6,-0.1
COc1ccc(Cc2cnc(NC(=O)COc3cccc(C)c3)s2)cc1,-3.6,52.2*,0.8,-0.1
CCCOc1ccc(N2CCN(C(=O)COc3ccc(F)cc3)CC2)nn1,-5.0,7.3,1.3,3.3*
Cc1cc(C(=O)CN2C(=O)C3CC=CCC3C2=O)c(C)n1CC1CCCO1 (stereo not drawn),-2.3,36.4*,0.8,-0.1
c1cn(-c2ccc(Nc3nccc(-c4cncc(N5CCOCC5)c4)n3)cc2)cn1,16.2,78.1*,-0.6,-0.2
CCOc1ccc(-n2cc(-c3ccccc3)c3c(SCc4ccc(C)cc4)ncnc32)cc1,10.6,-1.1,0.2,0.1
CC(=O)Nc1ccnn1C1CCN(Cc2cnc(-c3ccccc3C)nc2)CC1,8.9,40.9*,-1.9,0.0
COc1ccc(C(=O)O/N=C(\N)c2ccccn2)c(OC)c1,-3.0,40.8*,-7.5,-0.1
COc1ccc(CNc2ccc3ncc(-c4ccncc4)n3n2)cc1,-1.4,65.8*,-0.4,-0.2
COc1cccc(C2=Nn3c(nnc3-c3cccc(C)c3)SC2)c1,8.8,48.2*,0.2,0.1
COc1ccc2c(=O)c(-c3ccc4c(c3)OCCCO4)coc2c1,18.4,-22.7,-1.1,0.2
CC(C)(C)c1ccc(C(=O)On2c(-c3ccc(C(C)(C)C)cc3)nc3ccccc3c2=O)cc1,-4.1,37.9*,-0.5,-0.7
Fc1ccc2c(c1)nc(NCc1ccncc1)c1nccn12,0.9,48.6*,-0.9,-0.1
N#Cc1ccccc1Cn1nc(-c2cccc3ncccc23)oc1=O,13.9,52.8*,-0.2,0.1
COc1ccc(/C=C2\Oc3cc(OC(=O)c4ccncc4)ccc3C2=O)cc1,27.0,67.8*,-2.4,0.1
C=CCN1C(=O)/C(=C\c2ccc(Br)o2)C(=O)NC1=S,45.9,1.8,2.7,0.1
CCN1/C(=C/c2cccc[n+]2C)C=Cc2cc(C)ccc21,6.8,81.4*,0.8,-0.1
CCOc1cc(C(Nc2cc(C)ccn2)c2ccc3cccnc3c2O)ccc1OCc1ccccc1 (stereo not drawn),7.1,80.3*,-0.1,-0.1
Cc1ccnc(NC(c2ccc(Cl)cc2)c2ccc3cccnc3c2O)c1 (stereo not drawn),13.3,83.9*,0.6,-1.0
COc1ccc(-c2nc(Nc3ccc(N4CCOCC4)cc3)c3ncn(-c4ccccc4)c3n2)cn1,12.0,34.1*,-2.1,0.1
Cc1cc(=O)nc2c3ccccc3n(CC(=O)NCCCN3C(C)CCCC3C)n12 (stereo not drawn),2.8,-1.9,0.6,-0.1
CC1=C(C(=O)Nc2ccc(C)cc2)C(c2ccc(Cl)cc2Cl)NC(=O)N1 (stereo not drawn),1.6,7.1,1.0,0.0
O=C(/C=C/c1ccco1)Nc1nnc(Cc2ccc(F)cc2)s1,4.4,55.4*,-0.1,-0.1
CCN1/C(=C/c2ccc3cc(C)ccc3[n+]2CCO)Sc2ccccc21,26.1,58.0*,0.2,0.1
SMILES,MITF primary,TEAD-YAP block,GPR151 ag,FBW7 activator
O=C(O)C1Nc2c(Cl)cc(Cl)c(Cl)c2C2C=CCC12 (stereo not drawn),57.7*,8.6,-0.6,0.8
COC(=O)c1ccc(Nc2c3c(nc4ccccc24)CCC3)cc1,-3.2,45.5*,1.6,0.0
CC(C)CC(=O)Nc1ccc(C(=O)CSc2nnc(-c3ccco3)o2)cc1,6.1,2.4,1.3,0.0
CCCCC(=O)NC(c1ccc([N+](=O)[O-])cc1)c1ccc2cccnc2c1O (stereo not drawn),30.8,27.9,1.1,-1.9
COc1ccc(-c2nc(C(N)=O)c3[nH]c(=O)n(-c4ccc(F)cc4)c3n2)cc1OC,1.2,8.4,-2.0,0.2
Cc1ccc(OCC(=O)Nc2ccc(F)c([N+](=O)[O-])c2)cc1C,-8.1,12.8,0.5,-0.2
COc1cc(NC(=O)c2sc3nc(N)c(C#N)cc3c2N)cc(OC)c1OC,29.2,-11.0,1.2,-0.5
Cc1ccc(/C=C/C(=O)Nc2nccs2)cc1,18.4,69.2*,-7.3,-0.1
O=c1[nH]c2ccccc2c(O)c1O,7.8,38.4*,-0.7,0.0
CC(=O)CC1OC(=O)C(Br)=C1NCc1ccccc1 (stereo not drawn),11.4,1.2,-1.3,0.2
COC(=O)c1cn[nH]c1NC(=S)Nc1ccc(C)cc1C,4.7,79.9*,-1.8,-0.1
Nc1ncnc(N/N=C/c2ccc(O)cc2O)c1[N+](=O)[O-],81.4*,-9.9,-3.2,-1.2
CCCCOc1ccc(C(=O)Nc2c(C(N)=O)oc3ccccc23)cc1,8.4,3.8,-1.8,0.2
N#Cc1c2ccc([N+](=O)[O-])cc2[n+]([O-])n1-c1ccccc1,-3.1,-24.9,1.2,0.0
CC(C)N(C)CCOC(=O)c1ccccc1F,-13.0,-5.4,1.2,-0.1
Cc1ccc(C(=O)c2cc([N+](=O)[O-])ccc2N2CCOCC2)cc1,9.7,8.6,-0.2,0.1
CN(C)c1ccc(Nc2nc(NCC3CCCO3)c3ccccc3n2)cc1 (stereo not drawn),59.8*,19.2,0.4,-1.2
CCOC(=O)c1ccccc1NC(=O)c1sc2ncn(CC(=O)Nc3ccc(C)c(Cl)c3)c(=O)c2c1C,-1.7,4.0,-0.3,0.1
CCOC(=O)/C(Cl)=N\Nc1ccccc1,31.4,16.1,0.4,0.0
COc1ccccc1NC(=O)C1=C(C)NC(SCC(=O)c2ccc(F)cc2)=C(C#N)C1c1ccco1 (stereo not drawn),3.4,-16.2,-1.2,0.7
CC(C)(C)C1CCc2c(sc(NC(=O)CCl)c2C(=O)O)C1 (stereo not drawn),-0.2,5.9,-0.3,0.1
O=C(Nc1cccc2ccc(-n3ccnc3)nc12)c1ccccc1Cl,2.3,9.2,1.1,2.3*
Cc1cc(NC(=O)c2cc3c(=O)n4ccccc4nc3s2)ccc1Br,4.5,-17.0,0.4,0.0
NC(=O)C1CCN(C2=NS(=O)(=O)c3ccccc32)CC1,-1.4,6.5,-1.5,0.0
COc1ccc(CNC(=O)c2cnc3ccccn23)cc1,8.0,-10.9,0.4,-0.3
SMILES,MITF primary,TEAD-YAP block,GPR151 ag,FBW7 activator
CN1CCc2c(sc3c2C(=O)NC(c2ccc(O)c(O)c2)N3)C1 (stereo not drawn),65.9*,-0.9,-0.1,-0.3
COC(=O)c1ccc(NS(=O)(=O)c2ccc(OC)cc2)cc1,0.5,-3.1,-1.0,0.1
O=C1c2ccccc2NC(c2cccc([N+](=O)[O-])c2)N1c1ccc(F)cc1 (stereo not drawn),4.7,9.8,0.2,-0.1
COc1ccc(Br)c(C(=O)OCC(=O)Nc2ccc(NC(C)=O)cc2)c1,-1.4,12.9,1.1,0.0
COc1ccc(CC2(C)OC(c3cccs3)=NN2C(C)=O)cc1 (stereo not drawn),0.3,36.3*,1.4,-0.1
CC(NC(=O)C1(c2ccc(Cl)cc2)CC1)c1nc(-c2cccnc2)n[nH]1 (stereo not drawn),-10.8,9.5,-1.1,0.0
O=S1(=O)c2cccc3cccc(c23)N1Cc1cccc(Cl)c1,7.6,-16.4,0.8,2.1*
Cc1ccccc1NC(=O)c1sc(NC(=O)/C=C/c2ccccc2)nc1C,1.0,49.2*,1.7,0.1
O=S(=O)(Nc1cccnc1)c1ccc(Cl)c(C(F)(F)F)c1,9.9,9.8,-1.3,0.0
O=c1oc2ccc(Cl)cc2c(=O)n1-c1cccc([N+](=O)[O-])c1,-1.5,75.0*,-2.9,-0.2
O=C(O)C1Nc2c(Cl)cc(Cl)cc2C2C=CCC12 (stereo not drawn),59.4*,8.5,1.4,-0.1
